# High-throughput results (PubChem BioAssay)
# Beta cell apopt: blocks beta cell apoptosis | INS-1E cytokine-induced death, ATP luminescence, 48 h; percent of positive-control rescue, neutral wells zero | actives 0.8% (n = 300,000) | protection from apoptosis, % (no concentration beside the values);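 active = Every replicate reaches about 75%, or at least half do and their mean reaches it too, limit read from the data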;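 note: 0% = cytokine-treated negative control wells and 100% = positive control rescue; higher means more ATP so stronger rescue from cytokine killing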
# NTR1 ag: agonists of human neurotensin receptor NTR1. P30989. NTR1-U2OS beta-arrestin-GFP spot imaging, agonist mode. activation, % at 20 µM. actives 0.17% (n = 330,000);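 active = activation at or above 40% of the spot to cytoplasm intensity ratio, with at least 20 cells analyzed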;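 note: 0% = DMSO without peptide and 100% = 100 nM NTR1 peptide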
# Target sequence (P30989 whole entry, looked up): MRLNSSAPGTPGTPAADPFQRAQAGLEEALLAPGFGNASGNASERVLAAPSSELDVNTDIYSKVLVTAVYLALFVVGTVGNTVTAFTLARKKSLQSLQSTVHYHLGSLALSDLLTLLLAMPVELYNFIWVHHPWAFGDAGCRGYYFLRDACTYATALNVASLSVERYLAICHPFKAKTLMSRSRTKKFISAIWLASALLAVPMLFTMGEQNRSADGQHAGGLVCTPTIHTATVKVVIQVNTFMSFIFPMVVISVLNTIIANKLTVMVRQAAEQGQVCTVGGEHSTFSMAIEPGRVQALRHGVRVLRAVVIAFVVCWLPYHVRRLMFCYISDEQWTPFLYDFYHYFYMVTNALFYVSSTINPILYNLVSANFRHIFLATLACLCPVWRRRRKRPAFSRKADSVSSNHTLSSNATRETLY
# Mdm2 MdmX PPI: human Mdm2/MdmX binding inhibition; O15151+Q00987; inhibition, % at 8 µM; actives 3% (n = 330,000); AID 485346; SaOS-2 split-luciferase Mdm2/MdmX complementation, luminescence;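 active = inhibition of at least 50% at 8 µM in the primary screen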
# Bfl-1 A1 inh: inhibitors of the anti-apoptotic protein A1, read as caspase activation. MEF A1-2A-BIM cells, Caspase-Glo 3/7 luminescence, 3 h; percent of clofoctol response, vehicle zero. caspase activation, % (test concentration not listed). actives 0.066% (n = 330,000);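 active = over half of replicate activation scores above 10%, or exactly half above 10 with the replicate mean above 10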
# 697 NFkB inh: inhibitors of the PMA/ionomycin-induced NF-kB reporter in 697 B cells; inhibition, % at 4 µM; 697 B-cell NF-kB luciferase reporter, 16 h; actives 0.33% (n = 330,000); in the data active = inhibition above about 35%
# Jurkat NFkB inh: inhibitors of the PMA/ionomycin-induced NF-kB reporter in Jurkat cells; PMA/ionomycin-induced NF-kB luciferase reporter, luminescence; inhibition, % at 4 µM; actives 0.53% (n = 330,000); AID 435003; in the data active = inhibition above about 50%
# Mdm2-MdmX conf: human Mdm2/MdmX binding inhibition, confirmed; shares compounds with Mdm2 MdmX PPI; luminescent assay; inhibition, % at 8 µM; actives 55% (n = 10,000); AID 489028; in the data active = inhibition above about 40%
# FLuc counter: full-length luciferase inhibition in Mdm2/MdmX counter-screen. shares compounds with Mdm2 MdmX PPI. SaOS-2 full-length luciferase counterscreen, luminescence. inhibition, % at 8 µM. actives 77% (n = 6,200). AID 504607;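 active = mean inhibition at 8 µM reaching about 37%, which flags the compound as non-specific, limit read from the data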;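 note: p53-null SaOS-2 cells with luciferase driven by a doxycycline-inducible promoter; compound on cells about two nights before reading with doxycycline added after day one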
# An asterisk follows results filed as active; . = not tested or not shown. An excerpt weighted towards active compounds, which were near 3.8% of everything screened.
SMILES,Beta cell apopt,NTR1 ag,Mdm2 MdmX PPI,Bfl-1 A1 inh,697 NFkB inh,Jurkat NFkB inh,Mdm2-MdmX conf,FLuc counter
O=c1cc(-c2ccc(O)cc2)oc2ccc3ccccc3c12,45,38,68*,-8,-34,12,66*,75*
CCCCOc1ccc(C(=O)N/N=C/c2ccc(OCCN3CCCCC3)c(OC)c2)cc1,16,2,81*,0,-38,-27,22,.
COc1ccc(-c2csc3ncnc(Sc4nnnn4C)c23)cc1,-18,1,68*,2,16,7,46*,21
CC(=O)c1ccc(NC(=O)CC2S/C(=N/N=C3CCCCCC3)NC2=O)cc1 (centres undefined),.,0,21,.,-10,7,.,.
CC(C)(C)NC(=O)CSc1ncnc2c1cnn2-c1ccccc1,2,0,-17,0,-36,-6,.,.
CC1=C(/C=C/C(=O)O)C(C)(C)CCC1,-4,1,1,0,11,3,.,.
Cc1cccc(NC(=O)CC2C(=O)NCCN2C(=S)Nc2ccccc2)c1 (centres undefined),-8,2,-2,0,-7,-6,.,.
CCCCN(CC)CCCNC(=S)Nc1ccc2nc(N3CCN(C)CC3)cc(C)c2c1,-2,0,56*,2,-3,-29,21,.
Cc1cc(C)nc(-n2nc(C)cc2NC(=O)c2cccc(S(=O)(=O)N(C)C)c2)n1,4,0,14,0,10,2,.,.
COC(=O)c1ccccc1NC(=O)CN1C(=O)c2ccccc2C1=O,-6,1,15,0,12,-2,.,.
CCCCCCN1Cc2ccccc2C1,-2,0,-11,0,-1,-6,.,.
O=C1CCCN1c1ccc(S(=O)(=O)NCc2ccc(F)cc2)cc1,8,-1,15,-2,2,-3,.,.
COc1ccc(/C(C)=N/OCC(=O)N=Nc2c(O)[nH]c3ccc(Br)cc23)cc1,-5,19,53*,-1,2,-2,-5,.
Cc1ccc2nc3sc(C(=O)N4CCOCC4)c(N)c3cc2c1,-6,17,59*,-1,13,-6,61*,103*
O=C(Nc1nc2c(s1)COc1ccccc1-2)c1cccs1,43,11,30,-1,23,14,.,.
COc1ccccc1OCc1nc(C#N)c(NCCCn2ccnc2)o1,-1,0,8,-1,-25,-14,.,.
NS(=O)(=O)c1cccc(NC(=O)c2cccc(-c3ccc(O)cc3)c2)c1,-8,-1,64*,0,2,7,30,.
C=CCC[C@H](Cc1ccc(F)cc1)C(=O)OC[C@H](Cc1c[nH]c2ccccc12)NC(=O)[C@@H](CC=C)CC(=O)N(CCO)Cc1ccccc1,-7,18,87*,-1,1,-1,20,.
Cc1cc(C)c2sc(N(CCCN(C)C)C(=O)c3ccc(S(=O)(=O)N4CCc5ccccc5C4)cc3)nc2c1,.,39,99*,0,1,15,99*,42*
O=C(CCl)NC(Cc1ccccc1)c1ccccc1 (centres undefined),-3,-1,74*,0,10,18,51*,44*
Cc1cccc(C)c1OCC(=O)Nc1cccc(-c2nnc(-c3ccccc3)o2)c1,0,2,61*,0,-77,8,20,.
COc1ccc(NC2CCCN(C(=O)CCOc3ccccc3)C2)cc1 (centres undefined),4,0,2,0,-10,5,.,.
CCCn1c(C(C)Nc2nc(-c3ccc(Cl)c([N+](=O)[O-])c3)cs2)nc2cc(Cl)c(N3CCCCC3)cc21 (centres undefined),5,6,61*,-5,8,14,21,.
COc1ccccc1C1c2[nH]c3ccccc3c2C[C@H]2C(=O)N(C3CCN(Cc4ccccc4)CC3)CC(=O)N12 (some centres undefined),7,1,54*,1,18,2,38,90*
Cn1cnc2c(=O)sc3ccccc3c21,-4,0,22,-1,9,-10,.,.
SMILES,Beta cell apopt,NTR1 ag,Mdm2 MdmX PPI,Bfl-1 A1 inh,697 NFkB inh,Jurkat NFkB inh,Mdm2-MdmX conf,FLuc counter
Oc1ccc(Cl)cc1-c1cc(-c2cccc(Br)c2)n[nH]1,18,25,62*,0,-17,9,33,.
COc1cccc(CNCCc2c[nH]c3ccccc23)c1OCc1ccc(F)cc1,24,6,68*,1,22,-3,38,.
Cc1ccc(OCC(=O)N2CCCCCCC2)cc1,-6,-2,-7,0,-20,-15,.,.
COc1ccccc1[C@H]1C(c2cccc(C)c2)=NN(c2ccccc2)[C@@H]1CO,.,7,56*,.,-9,.,36,.
O=C(COc1ccc(/C=N/NC(=O)c2cc3ccccc3o2)cc1Cl)Nc1ccccc1,-4,7,97*,64*,19,17,-100,.
Cc1ccc(OCC(=O)NCCNC(=O)c2ccco2)cc1,-1,2,-9,0,-15,-18,.,.
Cc1c(Cl)cccc1NC(=O)C1=COCCO1,3,1,14,0,0,-7,.,.
O=C(Nc1nc2ccccc2n1CCN1CCOCC1)c1cn(-c2ccccc2)nc1-c1ccccc1,65,2,51*,0,-61,-34,22,.
CSC1=NC(C)(C)C=C(/C=C/c2ccc(Cl)cc2Cl)N1,-6,1,31,-1,-9,-22,.,.
COc1ccc(-n2cc(-c3ccccc3)c3c(N4CCOCC4)ncnc32)cc1,9,7,74*,0,22,39,62*,80*
Cc1ccc(CNc2ccc([N+](=O)[O-])cc2C(N)=O)cc1,-3,1,-44,0,-44,-24,.,.
Cc1nnnn1/C(=C\c1ccccc1)C(=O)OCC(=O)Nc1cccc(S(=O)(=O)N(C)C)c1,-23,29,72*,2,-9,7,39,34
O=[N+]([O-])c1ccc(-c2nc(NCc3ccccc3)c3ccccc3n2)cc1,13,-2,60*,0,-87,-55,-5,.
COc1cc(-c2ccc3oc(-c4ccsc4)cc(=O)c3c2)cc(OC)c1OC,4,7,73*,0,3,-2,10,.
CC(C)(CO)NCc1ccccc1OCC(=O)Nc1ccccc1,-4,-1,4,0,5,-25,.,.
CCOc1ccc(-n2c(SCC(=O)N3CCc4ccccc43)nnc2-c2c[nH]c3ccccc23)cc1,-3,-1,28,0,-4,-7,.,.
CC(=O)Nc1ccccc1C(=O)N1CCN(Cc2ccc3c(c2)OCO3)CC1,-2,1,8,-1,-6,-2,.,.
CCN1CCN(S(=O)(=O)c2ccc(Cl)c(C(=O)NCCc3ccccc3)c2)CC1,0,2,-29,-1,-24,-26,.,.
